# Screens deposited in PubChem by National Center for Advancing Translational Sciences (NCATS).
# HepG2 viability = kills HepG2 cells in TGF-b inhibitor counter-screen; hit rate 0.76% among 410,000; Potency, µM (doses to about 46.1 µM), for the others: top-dose activity change, negative = cytotoxicity, actives largely listed as cytotoxic; HepG2 CAGA-GFP viability, ATP luminescence, 18 h; further: potency means the concentration at half of the fitted maximal effect
#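 CellTiter-Glo luminescence gave cytotoxicity after 18 hours at 37 degrees C. The cells were HepG2 CAGA-GFP in 1% FBS DMEM, stimulated with 500 pg/mL TGF-beta after compound addition. %Activity was normalised to no-cell wells (complete cell-killing) and DMSO (no toxicity), and curves were fitted and classified.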
# TGFb SMAD3 inh = inhibitors of TGF-b signaling; HepG2 CAGA-GFP TGF-b/SMAD3 reporter, GFP fluorescence, 18 h; TGF-beta stimulated, 500 pg/mL final; Potency, µM (top dose mostly 46.1 µM), for the others: at the top dose activity, negative = inhibition, most hits filed as inhibitors; hit rate 1.2% among 410,000; AID 588855; further: potency means the concentration at half of the fitted maximal effect; on the % scale 0 is the no-effect control and ±100 the full control effect; nearly all actives have a fitted effect of over 65% in size
#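 Read-out: total well GFP (ex488/em500-530) summed from mean per-cell fluorescence. Cells: HEPG2 CAGA-GFP, 1% FBS DMEM, 18 h at 37 degrees C with 500 pg/mL final TGF-beta. Unstimulated wells served as the full-inhibition control; stimulated DMSO wells = 0%.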
# TDP1 inh = inhibitors of human tyrosyl-DNA phosphodiesterase TDP1; Q9NUW8; recombinant TDP1, AlphaScreen DNA substrate cleavage; Potency, µM (doses to about 130 µM), without a hit: at the top dose activity change, negative = inhibition, most hits filed as inhibitors; hit rate 0.28% among 350,000; AID 485290; further: potency means the concentration at half of the fitted maximal effect; on the % scale 0 is the no-effect control and ±100 the full control effect; nearly all actives have a fitted effect of over 40% in size
# Target sequence (Q9NUW8 whole entry, looked up): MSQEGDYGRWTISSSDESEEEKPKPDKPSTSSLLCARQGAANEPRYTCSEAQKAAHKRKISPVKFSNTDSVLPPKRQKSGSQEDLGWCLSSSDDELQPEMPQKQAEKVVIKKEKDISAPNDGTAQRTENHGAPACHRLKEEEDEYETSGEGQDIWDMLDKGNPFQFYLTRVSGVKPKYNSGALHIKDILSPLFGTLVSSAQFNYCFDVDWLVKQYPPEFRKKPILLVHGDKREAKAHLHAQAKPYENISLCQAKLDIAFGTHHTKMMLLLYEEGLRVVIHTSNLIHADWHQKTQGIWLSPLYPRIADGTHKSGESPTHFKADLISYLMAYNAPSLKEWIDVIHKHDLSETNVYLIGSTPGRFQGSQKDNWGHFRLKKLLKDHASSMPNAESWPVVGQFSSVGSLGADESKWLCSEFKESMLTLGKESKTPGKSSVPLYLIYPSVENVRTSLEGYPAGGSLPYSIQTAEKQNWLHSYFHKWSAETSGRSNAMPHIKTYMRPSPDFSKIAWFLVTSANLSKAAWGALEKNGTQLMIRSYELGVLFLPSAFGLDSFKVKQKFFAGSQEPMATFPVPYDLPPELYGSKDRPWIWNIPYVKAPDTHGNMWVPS
#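 Enzyme-compound mixtures sat 15 min at room temperature, followed by a 5 min reaction with 15 nM final substrate and 10 min with AlphaScreen beads. Recombinant human Tdp1 was used at 1 nM final.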
# IL-1B inflam inh = inflammasome signaling inhibition, IL-1 beta readout. hit rate 4.7% among 360,000. activity change, % at 57.5 µM. THP-1 LPS/ATP IL-1B secretion, AlphaLISA, 16 h; hits give low values; in the data active means activity change below about -50%; inconclusive means mostly about -30% to -49%; further: on the % scale 0 is the no-effect control and ±100 the full control effect
#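 THP-1 cells pretreated 1 hr with compounds (up to 57.5 uM final), then stimulated with LPS (250 ng/mL final) plus ATP (1.25 mM final); secreted IL-1B measured by AlphaLISA after 16 hr, decreased signal indicating inhibition.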
# TDP1 cell CPT = DT40-hTDP1 cell growth loss with CPT; hit rate 12% among 420,000; AID 686979; Potency, µM (highest dose often 46.2 µM), without a hit: at the top dose activity change, negative = growth inhibition, actives largely listed as inhibitors; chicken DT40 Tdp1-/-;hTDP1 cells + 20 nM CPT, ATP luminescence, 48 h; further: potency means the concentration at half of the fitted maximal effect; on the % scale 0 is the no-effect control and ±100 the full control effect; nearly all actives have a fitted effect of over 55% in size
#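 Chicken DT40 Tdp1-/- cells complemented with human TDP1, 400 cells/well, exposed to compounds plus 20 nM camptothecin for at least 48 h at 37 C; viability read as ATP content by CellTiter-Glo luminescence.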
# DT40 TDP1 no CPT = qHTS for Inhibitors of human tyrosyl-DNA phosphodiesterase 1 (TDP1): qHTS in cells in absence of CPT. hit rate 15% among 420,000. DT40 Tdp1-/- hTDP1 cells, no CPT, ATP luminescence, 48 h. AID 686978, 2013. Potency, µM (doses to about 46.2 µM), for inactives: at the highest dose activity change, negative = growth inhibition, hits mostly inhibitors; further: potency means the concentration at half of the fitted maximal effect; on the % scale 0 is the no-effect control and ±100 the full control effect; nearly all actives have a fitted effect of over 55% in size
#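 Growth of hTDP1-complemented DT40 Tdp1-knockout cells is measured by ATP luminescence after at least 48 hr compound exposure at 37 °C, with DMSO substituting for the 20 nM CPT used in the parallel screen.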
# * = called active by the depositor; ? = inconclusive; . = no result given; [ ] = remark or other dose. Shown are actives, neighbours in structure and some others; about 19% of the full set was active somewhere. Unless noted, the call rests on the fitted dose curve; in most records, active means well fitted curve in the direction sought with a large enough effect; inconclusive means small, poorly fitted or top-dose-only effect, or another doubt; inactive means no such curve, though single readings can be large; an effect the other way counts as inactive or inconclusive.
SMILES,HepG2 viability,TGFb SMAD3 inh,TDP1 inh,IL-1B inflam inh,TDP1 cell CPT,DT40 TDP1 no CPT
C=CCN(c1ccccc1)S(=O)(=O)c1cccc(C(=O)NCC(c2ccccc2OC)N2CCCC2)c1 (centres undefined),-20%,-5%,8%,?,18µM*,18µM*
COc1cc(/C=C2\N=C(c3ccccc3)NNC2=O)cc(OC)c1OC,-20%,?,7%,29,5.2µM*,4.6µM*
COC(=O)c1ccc(C2c3c(-c4ccccc4O)n[nH]c3C(=O)N2Cc2cccnc2)cc1 (centres undefined),8%,2%,7%,.,?,?
Cc1ccccc1CN1C(=O)C2(OCCCO2)c2ccccc21,-3%,-7%,3%,-8,11µM*,?
COc1ccc(S(=O)(=O)CCC(=O)N2CCN(c3ccc([N+](=O)[O-])cc3)CC2)cc1,-23%,?,4%,?,10µM*,3.7µM*
CCOC(=O)c1cc(-c2ccccc2)n(CCCC(=O)Nc2cc(C)ccc2OC)c1C,-23%,-7%,7%,.,18µM*,23µM*
N#Cc1c(N)c2ccccn2c1C(=O)c1ccc(Br)cc1,1%,-8%,.,-2,?,?
COc1ccccc1C1CCN(Cc2c(C)[nH]c3ccccc23)CC1,-47%,?,5%,.,4.6µM*,5.8µM*
CNC(=O)N(O)C1N(NC(=O)Nc2ccccc2)C(=S)SC1(C)C (centres undefined),9%,-5%,.,-4,-7%,-28%
O=C(C1CCCCC1)N1CCN(S(=O)(=O)c2cccc([N+](=O)[O-])c2)CC1,0%,9%,2%,0,-23%,10%
CCOc1cccc(CC(=O)N2CCc3c([nH]c4ccccc34)C2c2ccc(SC)cc2)c1OCC (centres undefined),3%,-2%,6%,.,-26%,?
Cc1c(C)c(C)c(CN2CCCC2)c(C)c1C,-32%,6%,0%,10,-4%,-23%
CCc1nc2ccc(C(=O)NCc3ccccc3OC)cn2c1N(C)Cc1ccc(OC)cc1,-34%,?,.,-52*,16µM*,21µM*
CCCCNC(=O)CN1CCN(c2ccc(NC(=O)c3ccc(OC)cc3)cc2C(=O)O)CC1,0%,6%,-7%,.,-2%,5%
COC(=O)N1C2CC3(C)CC(=O)CC1(C)C3c1ccccc12 (centres undefined),.,.,16%[12.3 µM],.,.,.
CN(Cc1cc(Cl)cc(Cl)c1)CC(C(=O)c1ccccc1)c1ccccc1 (centres undefined),-20%,?,.,-79*,6.5µM*,7.3µM*
OCC[n+]1ccc(/C=C/c2c[nH]c3ccccc23)cc1,-6%,106%,0%,26,6.5µM*,5.8µM*
O=C(CSc1ccccn1)N1CCN(C(=O)CSc2ccccn2)CC1,-2%,-3%,6%,20,5%,2%
Cc1ccc(Cn2cnc3c(cnn3C(C)(C)C)c2=O)cc1,-28%,-26%,0%,-17,26µM*,13µM*
COCc1[nH]c(=S)[nH]c(=O)c1C,1%,-19%,3%,31,14%,-2%
COc1ccc(N(CC(=O)Nc2ccccc2C(N)=O)S(=O)(=O)c2ccc(C)c([N+](=O)[O-])c2)cc1,-10%,-9%,5%,?,?,23µM*
COc1cccc(C(=O)Nc2c(C(=O)N3CCN(c4ccc(F)cc4)CC3)oc3ccccc23)c1,-5%,-8%,-2%,.,?,?
CC(=O)N(C)c1ccc(NC(=S)Nc2ccc(C(C)C)cc2)cc1,-20%,-21%,5%,21,16µM*,26µM*
Cc1nc2c(-c3ccc(F)cc3)c(C)nn2c(C)c1CCC(=O)Nc1ccc(F)cc1F,5%,-20%,.,-17,-19%,-21%
CC(=O)C[n+]1cccc(Br)c1,9%,5%,.,.,6%,0%
SMILES,HepG2 viability,TGFb SMAD3 inh,TDP1 inh,IL-1B inflam inh,TDP1 cell CPT,DT40 TDP1 no CPT
CCc1cc(C(=O)NCC(c2ccc(OC)cc2)N2CCOCC2)sc1C (centres undefined),3%,4%,-16%,-8,-9%,-22%
O=C(COc1ccc(Cl)cc1Cl)Nc1cccc(-c2ccc(N3CCOCC3)nn2)c1,0%,1%,.,-15,18µM*,?
Cc1nnc(N2CCC(C(=O)NC3CCCCC3)CC2)c2nn(-c3ccc(Cl)cc3)c(C)c12,-1%,-15%,6%,.,-8%,-6%
COc1ccc(NC(=O)c2cn(-c3ccccc3)nc2-c2cc3ccccc3o2)cc1,1%,-26%,2%,-2,16µM*,21µM*
Cn1c(=O)c(C(=O)CSc2nnc(Nc3ccccc3)s2)c(N)n(Cc2ccccc2)c1=O,0%,12%,7%,14,-20%,-13%
Cc1ccc(NC(=O)C(Cc2ccccc2)NS(=O)(=O)c2cccs2)cc1Cl (centres undefined),2%,-1%,0%,.,-2%,3%
COc1ccccc1CNC(=O)C1CCC(CNS(=O)(=O)c2ccccc2)CC1 (centres undefined),-9%,-6%,.,-4,-9%,-2%
O=S(=O)(Nc1nc2ccccc2nc1N1CCc2ccccc2C1)c1ccc(Br)cc1,7%,-21%,-3%,13,?,18µM*
COc1ccc(C(=O)NCc2ccc3c(c2)CCN3C(C)=O)cc1OC,-10%,32%,-1%,.,14%,-13%
S=C(NC1CCCC1)N1CCN(c2ccc(Cl)cc2)CC1,-26%,-19%,5%,?,15%,?
Cc1ccc(C)c(N2CCN(C(=O)c3cnc4c(-c5ccccc5)c(C)nn4c3C)CC2)c1,-8%,22%,-3%,.,26µM*,?
CC(C)C[C@@H](CN1CCC[C@H]1CN1C(=O)C(=O)NC[C@@H]1Cc1ccccc1)N1C[C@H](Cc2ccc(O)cc2)N(CCc2ccccc2)C(=O)C1=O,.,.,.,-17,?,?
COc1ccc(-c2cc(C(=O)Nc3ccc(NC(C)=O)cc3)[nH]n2)c(C)c1,-13%,7%,.,-22,?,-19%
